Measurements from paper PMC5700166.
Residue numbers refer to the chain shown, from its start.

Legend:
Experiment in all cases: protein-binding microarray (PBM); PBM: ~300 nM protein, 6 mM HEPES pH 7.8, 80 mM KCl, 0.5 mM EDTA, 0.5 mM EGTA, 6% glycerol, 35 ng/ul poly-dIdC, 1% milk, 1 h, room temperature; Ap Aiptasia and Nv Nematostella (sea anemones) / Co Capsaspora / Aq Amphimedon (sponge) / Dm Drosophila / Hu human; RHD is the Rel homology domain; high values mean tight binding
Conditions in all cases: dsDNA, one strand shown
[1] = biological target: T1, GST-Ap-NF-kB RHD (Exaiptasia pallida (Aiptasia), UniProt A0A913YAJ5 2-422)
T1 sequence: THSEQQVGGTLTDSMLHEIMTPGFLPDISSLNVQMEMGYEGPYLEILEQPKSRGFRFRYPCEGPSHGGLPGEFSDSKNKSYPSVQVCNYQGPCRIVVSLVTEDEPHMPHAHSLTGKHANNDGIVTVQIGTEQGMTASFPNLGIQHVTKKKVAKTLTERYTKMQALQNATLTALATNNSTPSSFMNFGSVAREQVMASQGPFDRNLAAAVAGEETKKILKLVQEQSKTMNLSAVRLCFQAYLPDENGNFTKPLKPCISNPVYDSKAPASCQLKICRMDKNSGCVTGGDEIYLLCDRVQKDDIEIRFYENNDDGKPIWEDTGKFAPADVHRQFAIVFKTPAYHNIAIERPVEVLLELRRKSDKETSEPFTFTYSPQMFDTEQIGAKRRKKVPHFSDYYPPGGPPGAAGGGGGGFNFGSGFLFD

[2] = biological target: T2, GST-Nv-NF-kB (Cys allele) (Nematostella vectensis, UniProt E5G601 2-411)
T2 sequence: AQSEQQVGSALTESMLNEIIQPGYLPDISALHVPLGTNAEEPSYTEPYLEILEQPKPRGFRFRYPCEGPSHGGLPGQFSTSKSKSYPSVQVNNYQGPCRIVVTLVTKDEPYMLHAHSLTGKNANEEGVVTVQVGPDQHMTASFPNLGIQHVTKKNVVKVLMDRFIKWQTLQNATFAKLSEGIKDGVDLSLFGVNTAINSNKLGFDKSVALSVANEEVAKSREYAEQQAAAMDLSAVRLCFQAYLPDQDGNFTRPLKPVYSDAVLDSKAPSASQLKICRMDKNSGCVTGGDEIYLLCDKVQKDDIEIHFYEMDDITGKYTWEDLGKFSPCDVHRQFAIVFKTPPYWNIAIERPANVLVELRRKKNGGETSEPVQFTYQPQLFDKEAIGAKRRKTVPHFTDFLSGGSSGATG

[3] = biological target: T3, GST-Co-NF-kB (Capsaspora owczarzaki, UniProt F1ARL5 200-546)
T3 sequence: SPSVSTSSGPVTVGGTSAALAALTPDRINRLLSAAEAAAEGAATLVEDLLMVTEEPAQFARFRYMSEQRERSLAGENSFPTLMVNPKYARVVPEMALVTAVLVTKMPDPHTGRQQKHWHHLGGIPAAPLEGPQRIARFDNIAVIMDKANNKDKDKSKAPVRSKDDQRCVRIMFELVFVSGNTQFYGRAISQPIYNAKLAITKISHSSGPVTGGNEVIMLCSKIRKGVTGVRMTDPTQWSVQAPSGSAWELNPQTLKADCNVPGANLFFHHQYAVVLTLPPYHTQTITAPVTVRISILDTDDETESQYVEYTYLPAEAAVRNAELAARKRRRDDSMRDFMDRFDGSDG

[4] = biological target: T4, GST-Aq-NF-kB (Amphimedon queenslandica, UniProt A9Y5G7 2-389)
T4 sequence: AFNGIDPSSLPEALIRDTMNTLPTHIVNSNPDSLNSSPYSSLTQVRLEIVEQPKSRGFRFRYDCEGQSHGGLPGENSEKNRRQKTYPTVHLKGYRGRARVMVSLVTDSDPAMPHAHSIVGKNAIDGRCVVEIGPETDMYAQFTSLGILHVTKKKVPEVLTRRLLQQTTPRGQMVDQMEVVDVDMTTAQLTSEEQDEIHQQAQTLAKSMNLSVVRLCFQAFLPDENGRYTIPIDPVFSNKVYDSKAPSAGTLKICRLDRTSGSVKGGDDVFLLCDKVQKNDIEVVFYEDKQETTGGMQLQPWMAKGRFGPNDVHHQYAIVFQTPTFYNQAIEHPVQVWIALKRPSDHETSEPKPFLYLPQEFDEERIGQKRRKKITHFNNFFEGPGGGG

[5] = biological target: T5, GST-Nv-NF-kB (Ser allele) (Nematostella vectensis, UniProt A7UNT2 2-411)
T5 sequence: T2 sequence with Q21R, C66S, S207N, E215Q, V217A, E225K, A268E, D399E

[6] = biological target: T6, GST-Dm-Relish (Drosophila melanogaster, UniProt Q94527 99-473)
T6 sequence: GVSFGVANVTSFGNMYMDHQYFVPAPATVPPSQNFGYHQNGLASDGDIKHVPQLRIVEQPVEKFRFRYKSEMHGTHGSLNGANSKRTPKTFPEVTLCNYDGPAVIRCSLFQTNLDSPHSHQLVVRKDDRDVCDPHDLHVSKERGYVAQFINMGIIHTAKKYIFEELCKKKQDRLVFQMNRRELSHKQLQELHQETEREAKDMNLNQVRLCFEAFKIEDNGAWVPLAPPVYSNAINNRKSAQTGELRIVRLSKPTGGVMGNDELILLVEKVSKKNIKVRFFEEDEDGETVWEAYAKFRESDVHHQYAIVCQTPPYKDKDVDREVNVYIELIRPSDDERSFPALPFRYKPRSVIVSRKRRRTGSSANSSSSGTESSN

Row | Sequence | binding signal [1] | binding signal [2] | binding signal [3] | binding signal [4] | binding signal [5] | binding signal [6]
1 | CCGATTAACATCATGGGGACGACTGATGTTAATCGGGTCTTGATTCGCTTGACGCTGCTG | 3.56 z-score | 3.19 z-score | 2.39 z-score | 2.64 z-score | – | –
2 | CCGATTAACATCATGGGAAGGTTTGATGTTAATCGGGTCTTGATTCGCTTGACGCTGCTG | 1.34 z-score | 1.55 z-score | 2.28 z-score | 1.66 z-score | – | –
3 | CCGATTAACATCAAATTTTTCCCTGATGTTAATCGGGTCTTGATTCGCTTGACGCTGCTG | 3.81 z-score | 6.06 z-score | 6.81 z-score | 4.92 z-score | 8.21 z-score | 2.35 z-score
4 | CCGATTAACATCAAGGGGGGGTATGATGTTAATCGGGTCTTGATTCGCTTGACGCTGCTG | 4.96 z-score | 3.8 z-score | 5.09 z-score | 4.39 z-score | 3.62 z-score | 4.14 z-score
5 | CCGATTAACATCACGAAATTCCCTGATGTTAATCGGGTCTTGATTCGCTTGACGCTGCTG | 4.84 z-score | 6.78 z-score | 4.17 z-score | 5.74 z-score | 7.28 z-score | 4.59 z-score
6 | CCGATTAACATCACATGGGAAACTGATGTTAATCGGGTCTTGATTCGCTTGACGCTGCTG | 1.24 z-score | 2.14 z-score | 2.48 z-score | 1.58 z-score | – | –
7 | CCGATTAACATCAGGGGAAGAAATGATGTTAATCGGGTCTTGATTCGCTTGACGCTGCTG | 4.46 z-score | 5.99 z-score | 8.71 z-score | 4.68 z-score | 6.85 z-score | 6.53 z-score
8 | CCGATTAACATCAGGGGAGTGTATGATGTTAATCGGGTCTTGATTCGCTTGACGCTGCTG | 3.6 z-score | 3.38 z-score | 3.2 z-score | 2.89 z-score | – | –
9 | CCGATTAACATCACGCCCCCCCCTGATGTTAATCGGGTCTTGATTCGCTTGACGCTGCTG | 5.3 z-score | 4.2 z-score | 3.87 z-score | 4.89 z-score | 4.8 z-score | 4.72 z-score
10 | CCGATTAACATCAAAAATTCCCATGATGTTAATCGGGTCTTGATTCGCTTGACGCTGCTG | 5.04 z-score | 7.75 z-score | 5.2 z-score | 6.55 z-score | 6.99 z-score | 7.58 z-score
11 | CCGATTAACATCACCGTTTTCCCTGATGTTAATCGGGTCTTGATTCGCTTGACGCTGCTG | 3.62 z-score | 4.51 z-score | 4.03 z-score | 3.24 z-score | 6.61 z-score | 2.19 z-score
12 | CCGATTAACATCATACAAGGGAGTGATGTTAATCGGGTCTTGATTCGCTTGACGCTGCTG | 1.02 z-score | 1.41 z-score | 1.46 z-score | 2.84 z-score | – | –
13 | CCGATTAACATCAGTACGGGAAATGATGTTAATCGGGTCTTGATTCGCTTGACGCTGCTG | 1.79 z-score | 3.11 z-score | 2.65 z-score | 2.81 z-score | – | –
14 | CCGATTAACATCAGAATCTCCCATGATGTTAATCGGGTCTTGATTCGCTTGACGCTGCTG | 1.74 z-score | 2.74 z-score | 1.64 z-score | 2.73 z-score | – | –
15 | CCGATTAACATCACATCTTTCCCTGATGTTAATCGGGTCTTGATTCGCTTGACGCTGCTG | 2.24 z-score | 3.96 z-score | 3.84 z-score | 4.25 z-score | – | –
